# Source: PubChem BioAssay (The Scripps Research Institute Molecular Screening Center)
# PAD4 inh: inhibitors of human PAD4; Q9UM07; recombinant PAD4, RCA probe fluorescence polarization; inhibition, % at 6.36 µM; actives 0.41% (n = 330,000);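 active means percent inhibition above a cutoff equal to the mean of all tested compounds plus 3 SD, cut at about 15% in these data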;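 further: 0% = PAD4 with RCA probe and DMSO and 100% = probe without PAD4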
# PME-1 inh: PME-1 (human) inhibition. AID 2130. inhibition, % at 5.9 µM. Q9Y570. actives 0.53% (n = 320,000). recombinant PME-1, FP-Rh probe fluorescence polarization;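 active means inhibition above the campaign mean of all compounds plus 3 SD, cut at about 26% in these data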;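 further: competitive labeling of PME-1 active site by serine hydrolase directed probe; 0% = PME-1 with DMSO and 100% = wells lacking PME-1 enzyme; inhibitors block probe labeling so polarization falls and inhibition rises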
# Target sequence (Q9Y570 whole entry, looked up): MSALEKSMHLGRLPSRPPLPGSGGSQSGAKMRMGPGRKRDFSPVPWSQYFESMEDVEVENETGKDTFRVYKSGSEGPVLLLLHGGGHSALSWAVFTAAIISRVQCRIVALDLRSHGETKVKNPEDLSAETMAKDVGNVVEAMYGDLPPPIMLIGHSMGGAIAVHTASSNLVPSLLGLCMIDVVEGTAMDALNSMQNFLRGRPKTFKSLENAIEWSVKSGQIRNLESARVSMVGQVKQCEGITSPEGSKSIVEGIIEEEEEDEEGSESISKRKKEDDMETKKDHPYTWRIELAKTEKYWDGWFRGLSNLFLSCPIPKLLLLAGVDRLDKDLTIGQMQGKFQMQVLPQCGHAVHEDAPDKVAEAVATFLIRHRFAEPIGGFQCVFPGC
# Fam108B inh: counter-screen for RBBP9 inhibitors: inhibitors of mouse Fam108B. actives 0.33% (n = 300,000). recombinant Fam108B, FP-Rh probe fluorescence polarization. inhibition, % at 9.51 µM;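 active means inhibition above the screen mean inhibition plus 3 SD, computed separately per campaign, cut at about 18% in these data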;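 further: inhibitors lower polarization as less probe binds the enzyme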
# GSTO1 inh: counter-screen for RBBP9 inhibitors: inhibitors of human GSTO1 | P78417 | recombinant GSTO1, activity-based probe fluorescence polarization | inhibition, % at 5.96 µM | actives 1.1% (n = 300,000);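 active means inhibition above the campaign mean inhibition plus 3 SD, cut at about 35% in these data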;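 further: 0% = GSTO1-1 with DMSO and 100% = wells lacking GSTO1-1 enzyme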
# pPAFAH inh: pPAFAH (human) enzyme inhibition; Q13093; actives 1.5% (n = 330,000); recombinant pPAFAH, FP-rhodamine probe fluorescence polarization; AID 463082; inhibition, % at 3.39 µM;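 active means inhibition above the mean inhibition across the screen plus 3 SD, cut at about 25% in these data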;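 further: inhibitors block binding of the rhodamine activity-based probe so polarization drops; 0% = enzyme with DMSO and 100% = wells lacking pPAFAH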
# Numbers without * were called inactive; nt = no result shown. Most compounds without a hit are left out; they make up all but 2.3% or so of the library.
SMILES,PAD4 inh,PME-1 inh,Fam108B inh,GSTO1 inh,pPAFAH inh
COc1ccccc1NC(=O)N1CCC(NC(=O)C(Cc2ccccc2F)NC(C)=O)CC1 (centres undefined),-1,0,-2,-1,3
COc1ccc(OC)c(CNC(=O)CCC(=O)N2Cc3cccc(OC)c3Oc3ncccc32)c1,-2,2,-2,-6,2
CC(C)CNC(=O)c1cc(=O)[nH]c2ccc(S(=O)(=O)Nc3ccc(F)cc3)cc12,-2,3,-1,15,27*
COC(=O)CCCC1=CC2=C(c3ccccc3)C(=O)C(C)(OC(=O)C3CCCC3)C(=O)C2=CN1C1CC1 (centres undefined),-3,7,1,29,3
CCn1cc(C(=O)NC(C)C23CC4CC(CC(C4)C2)C3)cn1 (centres undefined),1,-1,-1,-1,5
CC1=CC(C)(C)Nc2ccc(OC(=O)CN3C(=O)c4ccccc4C3=O)cc21,-5,6,0,56*,-3
Cc1ccc(CNC(=O)CCc2ccc(S(=O)(=O)NC3CCCCC3)cc2)cc1,-3,4,1,6,15
Cc1cc2c(NC(=O)Nc3ccc(F)cc3)cccc2nn1,-8,1,-4,-1,5
COc1ccc(/C=N/NC(=S)Nc2ccccc2[N+](=O)[O-])cc1O,-1,35*,16,3,15
CCOC(=O)C1=C(C)N=c2s/c(=C\c3ccc(OCC(=O)O)cc3)c(=O)n2C1c1ccccc1OC (centres undefined),5,-7,-5,-7,3
CN=C(Nc1cc(C)nn1CCC#N)c1ccccc1,-2,-1,0,0,5
CC(=O)N1CCN(c2ccc(NCc3cccc4ccccc34)cc2)CC1,5,0,3,14,31*
O=C(NCC1COc2ccccc2O1)C1CCCN(S(=O)(=O)c2cnc[nH]2)C1 (centres undefined),-1,1,2,4,9
COc1cc(/C=C/C(=O)OCC(=O)NC2CCCCCCC2)ccc1O,-2,nt,nt,nt,27*
CCOc1ccc(S(=O)(=O)Nc2nc3ccccc3nc2Nc2ccc(N3CCOCC3)cc2)cc1,9,18,6,23,33*
O=C(CC(Nc1ccc(F)cc1)C(=O)OCC(=O)c1cccs1)c1ccccc1 (centres undefined),-1,4,-2,2,3
COc1ccc(N2CCN(C(=O)COC(=O)Cc3cccc(OC)c3)CC2)cc1,-2,-3,-2,-6,3
CCN(CC(=O)Nc1c(F)cccc1F)C(=O)c1cccc(S(=O)(=O)NCc2ccccc2)c1,-10,-2,-1,-3,4
COC(=O)c1oc2ccc(OC)cc2c1N,-4,-1,3,-1,5
O=C1/C(=C/Nc2ccc3c(c2)OCO3)CCc2ccccc21,0,30*,12,14,17
O=C(c1ccc(S(=O)(=O)Nc2ccccc2)cc1)N1CCCC(C(F)(F)F)C1 (centres undefined),-1,7,-1,2,28*
CCN(CC(=O)NCc1ccc(F)cc1)C(=O)/C=C/c1ccc(S(=O)(=O)N(CC)CC)cc1,-7,8,-2,0,7
COc1cccc(C(=O)COC(=O)CCC(=O)c2ccccc2)c1,-3,-4,-2,2,16
Cc1ccc(NS(=O)(=O)c2cccs2)c(C)c1,-5,3,-1,3,28*
O=C(COC(=O)Cc1ccsc1)NNC(=O)c1ccccc1,2,nt,nt,nt,26*
SMILES,PAD4 inh,PME-1 inh,Fam108B inh,GSTO1 inh,pPAFAH inh
Cc1ccc2c(c1)C1C=CCC1C(C(=O)O)N2 (centres undefined),7,14,46*,54*,61*
CCCC(=O)Nc1cc(C(=O)O)ccc1S(=O)(=O)c1ccc(Cl)cc1,-1,-2,1,6,4
Cc1cc(NC(=O)CCC(=O)N(CC(=O)NC2CCCC2)c2cccc(F)c2)no1,2,5,0,-1,1
CC(C)(C)c1nn(-c2ccccc2)c2[nH]c(=O)c(CNc3ccc4c(c3)OCCO4)cc12,3,-3,8,28,4
CC1(C)CC(=O)C2=C(C1)OC(N)=C(C#N)C2C#Cc1ccccc1 (centres undefined),3,1,1,35*,3
COc1cccc(C2C([N+](=O)[O-])=C(N)Oc3cc(C)oc(=O)c32)c1 (centres undefined),-3,5,-1,1,6
Cc1ccc(S(=O)(=O)N(C)C)cc1NC(=O)c1c(-c2c(F)cccc2Cl)noc1C,5,1,-1,7,-5
NS(=O)(=O)c1cccc(NC(=O)COC(=O)CCSc2ccccc2)c1,-6,5,-8,-2,25*
CCCCCCCCNC(=O)CC(NS(=O)(=O)c1ccc(NC(C)=O)cc1)C(C)C (centres undefined),3,-11,-3,1,32*
COc1cc(/C=C2/C(=O)N(c3ccccc3)N=C2C)ccc1OS(=O)(=O)c1ccccc1,36*,13,10,36*,4
O=C(O)c1cc(O)c2c(c1)[C@@H]([C@H]1c3cc(C(=O)O)cc(O)c3C(=O)c3c(O[C@@H]4O[C@H](CO)[C@@H](O)[C@H](O)[C@H]4O)cccc31)c1cccc(O[C@@H]3O[C@H](CO)[C@@H](O)[C@H](O)[C@H]3O)c1C2=O,-9,nt,nt,nt,95*
COc1ccc(S(=O)(=O)N2CCCCC2)cc1NC(=O)C1CC(=O)N(Cc2ccccc2)C1 (centres undefined),-3,12,nt,nt,3
NC(=O)CC(NC(=O)Cc1ccc(Br)cc1)c1ccc(N2CCC(Br)CC2)c([N+](=O)[O-])c1 (centres undefined),3,-15,-1,1,26*
COc1ccc(Cl)cc1NC(=O)CN(C)C(=O)c1ccc(COc2ccccc2)cc1,-2,-4,-1,3,2
CCOP(=O)(c1ccccc1)C(O)c1ccc(Br)cc1 (centres undefined),1,5,3,8,3
CCc1cccc(CC)c1NC(=O)CSc1nnc(C2CC2)n1C,-4,-4,2,1,-1
O=C(COC(=O)c1cccc2c1C(=O)c1ccccc1C2=O)NC1CCCCC1,-12,41*,7,7,21
O=C(/C=C/c1ccco1)c1ccc(NC(=O)C23CC4CC(CC(C4)C2)C3)cc1,-29,-20,-22,-24,32*
Cc1cccc(NC(=S)NCc2cccn2C)c1,2,-3,5,37*,-1
C(=C\c1ccco1)/c1ccc2ccccc2n1,-3,-2,0,12,26*
O=C(N/N=C/c1sc2ccccc2c1O)c1cccc2ccccc12,-28,10,3,42*,15
COc1ccccc1Nc1nc(-c2cccc(N3C(=O)c4ccccc4C3=O)c2)cs1,2,0,2,-8,-3
